Assay outcomes (PubChem BioAssay)
The list is not random: actives were taken first. Their share in the collection is about 3.4%.
proKLK7 act = proKLK7 zymogen activators, primary screen, biochemical, fluorescence intensity | Kallikrein-7 (Homo sapiens), P49862 | purified proKLK7, EDANS-DABCYL substrate fluorescence; 100% is mature enzyme control, 0% vehicle | activation, % at 7 µM | actives 0.9% (n = 370,000);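 active = activation above the mean of all tested compounds plus 3 SD, computed per campaign excluding outliers beyond control limits, cut at about 13% in these data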
ADAM10 inh = human ADAM10 inhibitors, primary screen, biochemical, QFRET, HTS; Disintegrin and metalloproteinase domain-containing protein 10 (Homo sapiens), O14672; recombinant ADAM10, EDANS/DABCYL FRET peptide cleavage, 3 h; actives 0.62% (n = 370,000); inhibition, % at 7 µM;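 active = inhibition above a per-campaign cutoff equal to the mean of compounds falling between control-based bounds plus 3 SD, cut at about 20% in these data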;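 note: 0% = DMSO wells while the 100% control is not disclosed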
PLC-gamma1 inh = PLC-gamma1 enzyme inhibitors, primary screen, biochemical, fluorescence, purified enzyme; actives 0.84% (n = 370,000); fluorogenic substrate; AID 720700, 2013; inhibition, % at 12.2 µM; in the data active = inhibition above about 9.5%
ADAM17 inh = ADAM17 inhibitors, primary screen, biochemical, QFRET | AID 720648, 2013 | recombinant ADAM17, EDANS/DABCYL FRET peptide cleavage | actives 0.83% (n = 370,000) | inhibition, % at 6.95 µM | Disintegrin and metalloproteinase domain-containing protein 17 (Homo sapiens), P78536;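 active = inhibition above the mean of compounds lying between control limits plus 3 SD, set per campaign, cut at about 8.5% in these data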;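 note: 0% = DMSO-only wells as the low control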
Target sequence (P78536 215-824 limits assumed): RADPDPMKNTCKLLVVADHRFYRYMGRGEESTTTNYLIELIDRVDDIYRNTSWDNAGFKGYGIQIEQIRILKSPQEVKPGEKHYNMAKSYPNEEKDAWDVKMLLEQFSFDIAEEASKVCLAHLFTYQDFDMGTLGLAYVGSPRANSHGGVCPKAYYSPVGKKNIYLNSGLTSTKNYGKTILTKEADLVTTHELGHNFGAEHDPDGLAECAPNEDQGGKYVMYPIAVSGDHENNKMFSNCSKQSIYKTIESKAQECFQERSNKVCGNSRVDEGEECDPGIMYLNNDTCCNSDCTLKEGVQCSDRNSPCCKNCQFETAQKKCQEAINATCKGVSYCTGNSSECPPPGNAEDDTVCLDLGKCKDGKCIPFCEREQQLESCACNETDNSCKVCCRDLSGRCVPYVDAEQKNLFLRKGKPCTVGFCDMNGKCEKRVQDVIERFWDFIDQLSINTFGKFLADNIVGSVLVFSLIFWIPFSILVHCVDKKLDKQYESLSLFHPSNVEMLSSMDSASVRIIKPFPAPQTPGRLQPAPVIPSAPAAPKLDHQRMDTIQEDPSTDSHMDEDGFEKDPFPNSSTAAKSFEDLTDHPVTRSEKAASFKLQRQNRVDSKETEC
sPLA2-III inh = human group III sPLA2 inhibitors, primary screen, biochemical, QFRET, BODIPY PC-A2 liposome substrate; Group 3 secretory phospholipase A2 (Homo sapiens), Q9NZ20; QFRET BODIPY PC-A2 liposome hydrolysis, fluorescence; actives 0.56% (n = 370,000); AID 743126, 2013; inhibition, % at 12.2 µM;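 active = inhibition above mean plus 3 SD of compounds lying within the high and low control bounds, cut at about 19% in these data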;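 note: 0% = median of test compound wells and 100% = no enzyme DMSO wells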
PLCb3 inh = human PLC-beta3 inhibitors, primary screen, biochemical, fluorescence; 1-phosphatidylinositol 4,5-bisphosphate phosphodiesterase beta-3 (Homo sapiens), Q01970; Purified PLC-beta3, fluorogenic substrate; inhibition, % at 12.2 µM; actives 0.18% (n = 370,000); in the data active = inhibition above about 11%;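 note: 0% = median of compound wells on plate and 100% = full blocker control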
proKLK7 act conf = proKLK7 zymogen activators, confirmation, biochemical, fluorescence intensity, triplicate | shares compounds with proKLK7 act | purified proKLK7, EDANS-DABCYL substrate fluorescence; scaled: vehicle 0, mature enzyme 100 | activation, % at 7 µM | actives 68% (n = 3,200) | AID 686949, 2013;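 active = activation, as change over the incubation, above the mean of all tested compounds plus 3 SD, cut at about 13% in these data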
EDANS interfere = EDANS-DABCYL substrate optical interference, artefact control for kallikrein-7 zymogen activator project, biochemical, fluorescence intensity, high throughput; actives 80% (n = 3,200); activation, % at 7 µM; no enzyme, 4 h; solvent 0%, active enzyme control 100%; AID 686952, 2013; shares compounds with proKLK7 act;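 active = activation above the all-compound mean plus 3 SD, ignoring values outside control-based bounds, cut at about 4.8% in these data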;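 note: value is the 4 h activation minus the activation read at time zero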
K7 EDANS ctr = optically interferes with EDANS-DABCYL fluorescence, kallikrein-7 activator counter-screen | shares compounds with proKLK7 act | EDANS-DABCYL peptide fluorescence interference, no enzyme | EC50, µM | actives 20% (n = 250);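 active = compounds that raise the fluorescence signal in this interference counterscreen, with EC50 at or below 10 µM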;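 note: intact quenched peptide substrate alone read at 355 nm excitation and 520 nm emission; signal is fluorescence gain from T0 to T4 after four hours at room temperature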
* = called active by the depositor; i = inactive; nt = no result given.

SMILES | proKLK7 act | ADAM10 inh | PLC-gamma1 inh | ADAM17 inh | sPLA2-III inh | PLCb3 inh | proKLK7 act conf | EDANS interfere | others
C[C@H](O)C(=O)C1=Nc2c(nc(N)[nH]c2=O)NC1 | 16* | i | -256 | -260 | -2 | -312 | 28* | 33*
CCCCC1OC2(C)OC(=N)C1(C#N)C(C#N)(C#N)C2c1ccccc1 (stereo not drawn) | 14* | i | -351 | -418 | -11 | -397 | 47* | 50*
C=CCOC(=O)COc1ccc2c(C)c(C)c(=O)oc2c1 | 15* | -364 | -46 | -88 | -2 | -58 | 11 | 14*
COC(=O)CSc1nc(C)cc(C)c1C#N | 58* | -46 | -87 | -18 | 6 | -85 | 125* | 121*
COCCCNC(=O)COc1cc2c(c3oc(=O)c(C)c(C)c13)CCC(C)(C)O2 | 18* | i | i | i | 2 | i | -94 | -74
COc1ccc(CCNC(=O)Nc2ccc3c(c2)c(=O)n(C)n3CC=C(C)C)cc1OC | 26* | i | -443 | i | -9 | i | 3 | 5.4*
CC(C)N=C(NC#N)SCc1ccccc1F | 0 | -1 | -2 | -6 | -3 | -1 | nt | nt
COc1ccc(CNC(=O)c2ccc3c(c2)N(C)CCS3)cc1 | 35* | i | i | i | 4 | i | 8 | 33*
CC1C(C#N)=C(SCC(N)=O)NC2=C1C(=O)CC(C)(C)C2 (stereo not drawn) | 0 | -17 | -12 | -7 | 5 | -14 | nt | nt
CCn1c(CSc2nc3ccccc3s2)n[nH]c1=S | 0 | 11 | 5 | 3 | 13 | 4 | nt | nt
O=C(OCc1cc(=O)oc2cc(O)ccc12)c1cc(S(=O)(=O)N2CCOCC2)ccc1F | 644* | i | i | -358 | -13 | i | 677* | 654*
C[C@H]1[C@@H](OC(=O)NCc2ccc(Cl)cc2)CC[C@@]23CCCN2C(=O)CCC[C@@H]13 | nt | -7 | 1 | -7 | 7 | 1 | nt | nt
CSc1ncccc1C(=O)N(C)CC(=O)Nc1ccc(Cl)c(C(F)(F)F)c1 | 0 | -4 | -1 | 0 | 3 | -12 | nt | nt
CCc1ccc(NC(=O)CCNC(=O)Cn2cnc3ccccc3c2=O)cc1 | 0 | 9 | 3 | 2 | 0 | -4 | nt | nt
CCNC(=O)/C(C#N)=C/c1c(N2CCN(c3ccccc3)CC2)nc2ccccn2c1=O | 14* | i | -173 | -280 | 14 | -232 | 19* | 16* | K7 EDANS ctr=i
COc1ccc(-c2oc3c(c2C#CC(C)(C)O)C(OC)CCC3)cc1 (stereo not drawn) | 23* | i | -160 | -266 | -11 | -219 | -15 | -22
O=C(Nc1c(F)c(F)c(F)c(F)c1F)OC[C@@H]1CSCCS(=O)(=O)N1 | 1 | 2 | 4 | 3 | -1 | 4 | nt | nt
O=C(Cc1ccc([N+](=O)[O-])cc1)NCc1ccccc1Cl | 40* | 4 | 4 | 4 | 4 | 1 | -1 | -1
Cc1ccc(C(=O)Nc2ccc(NC(=O)c3ccc(C)o3)cc2)o1 | 29* | 0 | 0 | -2 | 2 | 1 | 31* | 18*
CCNC(=O)CN1C(=O)NC2(CCCc3cc(OC)ccc32)C1=O (stereo not drawn) | 0 | 5 | 1 | 0 | 9 | 8 | nt | nt
Cc1cc(C)c(C#N)c(SCC(=O)C2CC2)n1 | 89* | -161 | -322 | -73 | -7 | -347 | 121* | 135*
O=C(O)CCc1nn2c3ccccc3n(CCN3CCCCC3)c2nc1=O | 46* | -242 | -230 | -81 | -1 | -369 | 8 | 11*
COc1ccc(-c2cc(C(=O)N3CCCC3)c3ccccc3n2)cc1 | 22* | i | i | i | 0 | i | -19 | 2
O=C(COc1ccc(Cl)cc1Cl)NNC(=S)NC(=O)c1ccco1 | 0 | 9 | 3 | -1 | -6 | -17 | nt | nt
C[N+](C)(C)CC/C=C1/c2ccccc2CSc2ccccc21 | -1 | 4 | 6 | 0 | 4 | -1 | nt | nt
SMILES | proKLK7 act | ADAM10 inh | PLC-gamma1 inh | ADAM17 inh | sPLA2-III inh | PLCb3 inh | proKLK7 act conf | EDANS interfere | others
Cc1cc(N2CCN(C(=O)OC(C)(C)C)C[C@@H]2C)ccc1N1CCN(Cc2ccccc2)[C@H](C)C1 | 0 | 0 | 9 | 4 | 9 | 0 | nt | nt
CCNc1nc(Cl)nc(NNC(=O)C(C)Oc2ccccc2)n1 (stereo not drawn) | 0 | -8 | -2 | 0 | 4 | 1 | nt | nt
N#C/C(=C/c1ccc(-c2ccc(S(N)(=O)=O)cc2)o1)C(=O)Nc1ccccc1 | 27* | -79 | -29 | -23 | -10 | -35 | 16* | 0 | K7 EDANS ctr=i
COc1ccc(-c2cc(C(=O)NC3CC3)c3ccccc3n2)cc1 | 42* | -445 | i | -133 | 1 | i | 25* | 15* | K7 EDANS ctr=>70
CCC(=O)N1CCc2cc(Br)cc(S(=O)(=O)N3CCC(C(=O)NC(C)C)CC3)c21 | 0 | 0 | -1 | -2 | 1 | -6 | nt | nt
COc1cc2cc(Oc3ccc4ccc(=O)oc4c3)c(=O)oc2cc1O[C@@H]1O[C@H](CO)[C@@H](O)[C@H](O)[C@H]1O | 25* | -225 | -120 | -61 | -6 | -166 | 36* | 49*
COC(=O)C1=C(C)N(CC(C)C)C(=S)NC1c1cccc(F)c1 (stereo not drawn) | 0 | 0 | 7 | -6 | 13 | -1 | nt | nt
CC(=O)c1ccc(/C=C/c2nc3ccccc3n2C)o1 | 40* | i | i | i | 2 | i | 71* | 71*
CCN1CCN(CCCNC(=O)c2ccc3c(c2)N(Cc2ccccc2)CCS3)CC1 | 35* | i | i | i | -2 | i | -26 | -28
